The nature of experiment [1]: qHTS assay to identify small molecule antagonists of the sonic hedgehog signaling (Shh) pathway (AID 1259369; calls by dose curve; further: nearly all actives have a fitted effect of over 45% in size; further: potency means the concentration at half of the fitted maximal effect). A digest of the protocol: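 NIH/3T3-derived 3T3Gli1-Luc cells with stably integrated Gli1-Luc reporter were preincubated 4hr at 37 C, then given compounds in DMSO plus Shh conditioned medium and incubated 24hr. Firefly luciferase luminescence read after 30min reagent at room temperature.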

Experiment [2] addresses Estrogen receptor beta (Homo sapiens) (UniProt Q92731). Put plainly: qHTS assay to identify small molecule agonists of the estrogen receptor beta (ER-beta) signaling pathway (AID 1259377; active means well fitted activation curve with a large enough effect in the signal ratio in the repeat runs, not every such curve was filed as active; the % refers to the signal ratio; further: potency means the concentration at half of the fitted maximal effect). The gist of the method:
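qHTS in ER-beta-UAS-bla HEK293T cells: 6 hr settling, then 16 hr compound at 37C, then LiveBLAzer substrate 2 h at RT before fluorescence reading.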

The target is the same in experiment [3]. Briefly: qHTS assay to identify small molecule antagonists of the estrogen receptor beta (ER-beta) signaling pathway (AID 1259378; active means well fitted inhibition curve with a large enough effect in the signal ratio in the repeat runs, not every such curve was filed as active; the % refers to the signal ratio). A digest of the protocol:
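ER-beta-UAS-bla HEK293T cells in 2% charcoal-stripped FBS medium treated with compound plus 1nM final 17-beta-estradiol for 16 hr at 37C. Beta-lactamase reporter read by FRET substrate fluorescence after 2 hours at room temperature.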
Background: In qHTS, concentration-response curves come from the screen itself.

A short description of experiment [4]: qHTS assay to identify small molecule antagonists of the estrogen receptor beta (ER-beta) signaling pathway - cell viability counter screen (AID 1259382). Further: nearly all actives have a fitted effect of over 55% in size. Further: potency means the concentration at half of the fitted maximal effect. A digest of the protocol: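 ER-beta-UAS-bla HEK293T cells (2,000/well, 2% charcoal-stripped FBS) were pre-incubated 6 hr at 37C, then given compound plus 1nM final 17-beta-estradiol for 16 hr. Viability was read in the same wells by CellTiter-Glo luminescence after 30 min at room temperature.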

Experiment [5] has as its target Estrogen receptor (Homo sapiens) (UniProt P03372). Briefly: qHTS assay to identify small molecule agonists of the estrogen receptor alpha (ER-alpha) signaling pathway in the presence of an antagonist (AID 1259383; calls by dose curve; further: top concentration of the series differs between compounds; nearly all actives have a fitted effect of over 15% in size). The gist of the method: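 VM7Luc4E2 cells (endogenous full-length ER-alpha, 4×ERE-luciferase) were precultured 5 days in phenol red-free medium with 10% charcoal-stripped FBS, given 10.0nM ICI-182,780 (final), then treated with compounds at 15 concentrations for 22hr at 37C; luminescence read with ONE-Glo.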

A short description of experiment [6]: qHTS assay to identify small molecule agonists of the estrogen receptor alpha (ER-alpha) signaling pathway in the presence of an antagonist - cell viability counter screen (AID 1259386).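 Further: series mostly up to about 92 µM; cells exposed to compounds for 22 h at 37 °C before the viability read; nearly all actives have a fitted effect of over 30% in size.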 The gist of the method:
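VM7Luc4E2 cells (endogenous full-length ER-alpha, 4×ERE-luciferase) were held 5 days in phenol red-free medium with 10% charcoal-stripped FBS, plated, then given 10.0nM ICI-182,780 and compounds at 15 concentrations for 22hr at 37C; viability read by CellTiter-Fluor fluorescence.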

Experiment [7] can be described thus: qHTS assay to identify small molecule antagonists of the progesterone receptor (PR) signaling pathway - cell viability counter screen (AID 1346798). Further: nearly all actives have a fitted effect of over 50% in size. Further: potency means the concentration at half of the fitted maximal effect. The gist of the method:
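CellTiter-Glo luminescence; PR-UAS-bla HEK293T, 3,000 cells/well; compound + R5020, 16 hr, 37C/5% CO2; 30 min RT before read.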

Experiment [8] can be described thus: qHTS assay to identify small molecule agonists of the progesterone receptor (PR) signaling pathway - cell viability counter screen (AID 1346799; calls by dose curve; further: nearly all actives have a fitted effect of over 45% in size). A digest of the protocol: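 In parallel with the beta-lactamase readout, cytotoxicity toward PR-UAS-bla HEK293T cells was measured by CellTiter-Glo luminescence following 16 hr compound incubation in 2% charcoal-stripped FBS medium.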

The nature of experiment [9]: qHTS assay to identify small molecule antagonists of the TGF-beta/Smad signaling pathway - cell viability counter screen (AID 1346824). Further: nearly all actives have a fitted effect of over 50% in size. A digest of the protocol:
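SBE-bla HEK 293T cells, incubated overnight, then compound plus 0.25 ng/mL TGF-beta1 (stock added) for 5 hr at 37 C. Viability was read in the same wells by CellTiter-Glo luminescence after 30 min at room temperature.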

A short description of experiment [10]: qHTS assay to identify small molecule agonists of the TGF-beta/Smad signaling pathway (AID 1346859; active means well fitted activation curve with a large enough effect in the signal ratio in the repeat runs, not every such curve was filed as active; the % refers to the signal ratio; further: series mostly up to about 77 µM). The gist of the method:
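After overnight seeding, SBE-bla HEK 293T cells are dosed with compounds in DMSO and kept 5 hr at 37 C, 5% CO2. LiveBLAzer-type FRET substrate is then applied for 2 hr at room temperature.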

The target in experiment [11] is Thyrotropin-releasing hormone receptor (Homo sapiens) (UniProt P34981). Put plainly: qHTS assay to identify small molecule antagonists of the thyrotropin-releasing hormone receptor (TRHR) signaling pathway (AID 1346877; active means well fitted inhibition curve with a large enough effect in the repeat runs, not every such curve was filed as active; further: series mostly up to about 51 µM). The gist of the method: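 TRHR-expressing HEK293 cells were seeded, cultured 18 h at 37 °C, then loaded with calcium dye for 2 h. Compounds were pre-incubated 5 min at room temperature before 1 nM TRH (final) was added, and kinetic fluorescence was recorded for 3 min.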

For experiment [12] the target is unchanged. Briefly: qHTS assay to identify small molecule agonists of the thyrotropin-releasing hormone receptor (TRHR) signaling pathway (AID 1346891; calls by dose curve; further: series mostly up to about 58 µM). A digest of the protocol:
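Compounds were tested as agonists at 15 concentrations, in triplicate, on TRHR-Hek293 cells; calcium-sensitive dye fluorescence was recorded for 3 min following addition.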

Experiment [13] can be described thus: qHTS assay to identify small molecule agonists of the estrogen receptor beta (ER-beta) signaling pathway - cell viability counter screen (AID 1259380). Further: nearly all actives have a fitted effect of over 30% in size. Further: potency means the concentration at half of the fitted maximal effect. A digest of the protocol:
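ER-beta-UAS-bla HEK293T cells in medium with 2% charcoal-stripped FBS were preincubated 6 hr at 37C, dosed with compound in DMSO for 16 hr, then after the bla read, CellTiter-Glo was added for 30 min at room temperature; luminescence recorded.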

A short description of experiment [14]: qHTS assay to identify small molecule agonists or antagonists of the thyroid stimulating hormone receptor (TSHR) signaling pathway - wild type cell line counter screen (AID 1259384; calls by dose curve). A digest of the protocol: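 Wild-type Hek293 cells, 800/well, 18 h at 37C, then compound with Ro20-1724 for 30 min RT. cAMP by HTRF (cAMP-d2/anti-cAMP cryptate), 1 h RT, fluorescence read. 15 concentrations, triplicates.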

The target in experiment [15] is Progesterone receptor (Homo sapiens) (UniProt P06401). Put plainly: qHTS assay to identify small molecule agonists of the progesterone receptor (PR) signaling pathway (AID 1346784; calls by dose curve; further: nearly all actives have a fitted effect of over 30% in size). The gist of the method:
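Fluorescence from LiveBLAzer B/G FRET substrate cleavage (2 hr, RT) reported PR activation in PR-UAS-bla HEK 293T cells treated 16 hr at 37C/5% CO2 with compounds; medium contained 2% charcoal-stripped FBS.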

Experiment [16] shares this target. Briefly: qHTS assay to identify small molecule antagonists of the progesterone receptor (PR) signaling pathway (AID 1346795; active means well fitted inhibition curve with a large enough effect in the signal ratio in the repeat runs, not every such curve was filed as active; the % refers to the signal ratio). The gist of the method:
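Fluorescence intensity measured 2 hr after adding beta-lactamase FRET substrate to PR-UAS-bla HEK293T cells that had been co-treated 16 hr with compound and 1 nM R5020 (final concentration) in 2% charcoal-stripped FBS.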

A short description of experiment [17]: qHTS assay to identify small molecule agonists of the TGF-beta/Smad signaling pathway - cell viability counter screen (AID 1346829). Further: top concentration of the series differs between compounds; nearly all actives have a fitted effect of over 45% in size. A digest of the protocol:
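Here the cytotoxicity of library compounds is measured in SBE-bla HEK 293T cells treated for 5 hr, using CellTiter-Glo added to wells already read for the beta-lactamase reporter.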

Experiment [18] is described as follows: qHTS assay to identify small molecule agonists of the androgen receptor (AR) signaling pathway in the presence of an antagonist - cell viability counter screen (AID 1259379). Further: series mostly up to about 92 µM; nearly all actives have a fitted effect of over 25% in size. The gist of the method: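 MDA-kb2 human breast carcinoma cells (stable MMTV-luciferase, AR/GR responsive) were seeded 3,000 cells/well, pre-incubated 5 hr at 37C without CO2, then given 3.0uM nilutamide and compounds at 15 concentrations for 16 hr. Viability was read by CellTiter-Fluor fluorescence.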

In experiment [19] the target is Androgen receptor (Homo sapiens) (UniProt P10275). Briefly: qHTS assay to identify small molecule agonists of the androgen receptor (AR) signaling pathway in the presence of an antagonist (AID 1259381; calls by dose curve; further: nearly all actives have a fitted effect of over 15% in size). A digest of the protocol:
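MDA-kb2 human breast carcinoma cells carrying an MMTV-luciferase reporter (AR- and GR-responsive) were treated with compounds at 15 concentrations plus 3.0uM final nilutamide for 16hr at 37C without CO2; luminescence was read after ONE-Glo addition.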

The target in experiment [20] is Thyrotropin receptor (Homo sapiens) (UniProt P16473). Briefly: qHTS assay to identify small molecule antagonists of the thyroid stimulating hormone receptor (TSHR) signaling pathway (AID 1259385; calls by dose curve; further: nearly all actives have a fitted effect of over 20% in size; further: potency means the concentration at half of the fitted maximal effect). The gist of the method: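 TSHR-HEK293 cells (800/well) plated 18 h, then compounds with Ro20-1724 and TSH at 1.5 ng/mL final, 30 min at room temperature. cAMP quantified by HTRF (cAMP-d2/anti-cAMP-cryptate, 1 h); 15 concentrations in triplicate.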

Molecules are shown by their SMILES. Unmarked numbers belong to inactive results. Results filed as inconclusive are left out. Calls of active or inactive are those of the source. Unless noted, the call rests on the fitted dose curve; in most records, active means well fitted curve in the direction sought with a large enough effect in the repeat runs; inconclusive means weak or mixed curves; inactive means no such curve, though single readings can be large; an effect the other way counts as inactive or inconclusive.

Sequence of Thyrotropin receptor (Homo sapiens) (P16473 whole entry, looked up): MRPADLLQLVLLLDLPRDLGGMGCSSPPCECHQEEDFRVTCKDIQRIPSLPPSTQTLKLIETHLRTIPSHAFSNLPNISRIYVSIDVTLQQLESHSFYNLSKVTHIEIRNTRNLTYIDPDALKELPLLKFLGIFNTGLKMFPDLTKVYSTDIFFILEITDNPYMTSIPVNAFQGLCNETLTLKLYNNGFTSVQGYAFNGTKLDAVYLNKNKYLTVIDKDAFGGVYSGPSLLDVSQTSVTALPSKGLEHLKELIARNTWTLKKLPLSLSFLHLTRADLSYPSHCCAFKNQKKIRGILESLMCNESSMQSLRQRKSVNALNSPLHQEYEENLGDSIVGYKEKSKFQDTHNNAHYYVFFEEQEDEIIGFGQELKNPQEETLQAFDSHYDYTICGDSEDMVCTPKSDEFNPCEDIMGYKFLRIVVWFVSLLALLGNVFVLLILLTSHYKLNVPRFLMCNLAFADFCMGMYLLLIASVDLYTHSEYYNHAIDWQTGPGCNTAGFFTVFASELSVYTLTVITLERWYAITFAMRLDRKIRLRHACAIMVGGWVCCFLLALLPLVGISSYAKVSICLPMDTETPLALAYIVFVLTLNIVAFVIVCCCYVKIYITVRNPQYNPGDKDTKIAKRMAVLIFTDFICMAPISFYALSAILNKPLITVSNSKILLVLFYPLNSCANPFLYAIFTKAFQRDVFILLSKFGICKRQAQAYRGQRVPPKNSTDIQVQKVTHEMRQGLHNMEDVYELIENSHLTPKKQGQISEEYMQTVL
Sequence of Estrogen receptor beta (Homo sapiens) (Q92731 whole entry, looked up): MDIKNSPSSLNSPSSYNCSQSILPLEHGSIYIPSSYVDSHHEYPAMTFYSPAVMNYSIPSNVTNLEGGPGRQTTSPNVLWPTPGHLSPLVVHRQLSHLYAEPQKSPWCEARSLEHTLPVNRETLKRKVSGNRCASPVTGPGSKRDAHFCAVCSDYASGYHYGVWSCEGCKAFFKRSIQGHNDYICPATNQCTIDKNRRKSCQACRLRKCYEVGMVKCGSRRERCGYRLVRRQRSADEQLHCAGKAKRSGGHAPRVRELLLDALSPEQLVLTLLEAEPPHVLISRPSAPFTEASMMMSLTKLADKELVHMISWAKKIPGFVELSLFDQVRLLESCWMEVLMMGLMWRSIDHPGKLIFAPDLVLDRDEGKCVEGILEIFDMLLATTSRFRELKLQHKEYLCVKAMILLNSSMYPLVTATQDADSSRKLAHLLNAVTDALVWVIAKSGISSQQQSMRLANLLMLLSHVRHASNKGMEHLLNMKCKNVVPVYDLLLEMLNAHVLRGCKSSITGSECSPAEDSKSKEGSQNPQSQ
Sequence of Thyrotropin-releasing hormone receptor (Homo sapiens) (P34981 whole entry, looked up): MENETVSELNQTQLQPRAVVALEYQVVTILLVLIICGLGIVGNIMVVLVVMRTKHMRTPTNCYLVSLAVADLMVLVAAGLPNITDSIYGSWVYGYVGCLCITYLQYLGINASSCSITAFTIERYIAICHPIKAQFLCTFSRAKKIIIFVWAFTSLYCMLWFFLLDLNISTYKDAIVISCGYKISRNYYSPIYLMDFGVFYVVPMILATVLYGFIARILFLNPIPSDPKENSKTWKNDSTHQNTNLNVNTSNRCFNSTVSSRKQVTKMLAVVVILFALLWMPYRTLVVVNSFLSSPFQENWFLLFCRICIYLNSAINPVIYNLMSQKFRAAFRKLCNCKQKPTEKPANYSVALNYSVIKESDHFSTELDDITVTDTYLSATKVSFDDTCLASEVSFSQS
Sequence of Progesterone receptor (Homo sapiens) (P06401 whole entry, looked up): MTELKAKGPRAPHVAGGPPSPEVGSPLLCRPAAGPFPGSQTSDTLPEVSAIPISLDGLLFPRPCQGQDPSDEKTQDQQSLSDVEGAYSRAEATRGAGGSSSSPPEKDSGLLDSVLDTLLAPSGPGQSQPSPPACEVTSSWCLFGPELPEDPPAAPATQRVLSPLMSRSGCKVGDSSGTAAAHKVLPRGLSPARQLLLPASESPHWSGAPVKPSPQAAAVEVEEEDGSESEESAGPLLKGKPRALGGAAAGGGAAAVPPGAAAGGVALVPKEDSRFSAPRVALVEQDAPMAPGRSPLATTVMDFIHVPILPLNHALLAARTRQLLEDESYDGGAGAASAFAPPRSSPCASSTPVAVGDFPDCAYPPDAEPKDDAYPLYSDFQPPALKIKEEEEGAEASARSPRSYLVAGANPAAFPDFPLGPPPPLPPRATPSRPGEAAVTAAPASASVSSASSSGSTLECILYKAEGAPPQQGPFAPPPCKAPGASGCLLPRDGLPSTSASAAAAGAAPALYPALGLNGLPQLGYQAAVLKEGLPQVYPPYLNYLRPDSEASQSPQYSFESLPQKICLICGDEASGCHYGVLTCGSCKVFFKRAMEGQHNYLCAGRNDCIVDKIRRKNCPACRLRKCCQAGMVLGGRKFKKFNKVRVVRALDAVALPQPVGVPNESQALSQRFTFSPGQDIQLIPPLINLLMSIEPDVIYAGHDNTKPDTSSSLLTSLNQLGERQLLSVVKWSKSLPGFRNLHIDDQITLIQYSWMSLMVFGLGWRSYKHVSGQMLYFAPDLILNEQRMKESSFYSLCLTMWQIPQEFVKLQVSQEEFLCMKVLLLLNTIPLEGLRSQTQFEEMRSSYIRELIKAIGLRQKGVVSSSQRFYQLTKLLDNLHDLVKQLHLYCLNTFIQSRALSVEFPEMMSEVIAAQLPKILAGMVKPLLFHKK
Sequence of Estrogen receptor (Homo sapiens) (P03372 whole entry, looked up): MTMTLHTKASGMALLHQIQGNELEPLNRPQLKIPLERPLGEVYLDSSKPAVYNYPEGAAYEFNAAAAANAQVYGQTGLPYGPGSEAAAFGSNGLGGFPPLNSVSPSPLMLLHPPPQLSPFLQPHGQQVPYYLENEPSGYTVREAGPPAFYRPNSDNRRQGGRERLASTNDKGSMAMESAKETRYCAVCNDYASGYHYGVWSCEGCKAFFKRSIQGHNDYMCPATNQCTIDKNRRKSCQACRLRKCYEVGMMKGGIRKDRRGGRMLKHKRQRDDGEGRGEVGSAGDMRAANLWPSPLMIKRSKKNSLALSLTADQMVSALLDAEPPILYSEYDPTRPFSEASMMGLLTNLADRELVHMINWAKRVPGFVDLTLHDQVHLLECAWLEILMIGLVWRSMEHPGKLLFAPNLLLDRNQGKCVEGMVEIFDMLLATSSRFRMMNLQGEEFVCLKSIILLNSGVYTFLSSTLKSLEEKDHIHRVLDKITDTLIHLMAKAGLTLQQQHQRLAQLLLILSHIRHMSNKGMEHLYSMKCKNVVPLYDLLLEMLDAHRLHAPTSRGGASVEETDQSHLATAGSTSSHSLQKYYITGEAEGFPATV
Sequence of Androgen receptor (Homo sapiens) (P10275 whole entry, looked up): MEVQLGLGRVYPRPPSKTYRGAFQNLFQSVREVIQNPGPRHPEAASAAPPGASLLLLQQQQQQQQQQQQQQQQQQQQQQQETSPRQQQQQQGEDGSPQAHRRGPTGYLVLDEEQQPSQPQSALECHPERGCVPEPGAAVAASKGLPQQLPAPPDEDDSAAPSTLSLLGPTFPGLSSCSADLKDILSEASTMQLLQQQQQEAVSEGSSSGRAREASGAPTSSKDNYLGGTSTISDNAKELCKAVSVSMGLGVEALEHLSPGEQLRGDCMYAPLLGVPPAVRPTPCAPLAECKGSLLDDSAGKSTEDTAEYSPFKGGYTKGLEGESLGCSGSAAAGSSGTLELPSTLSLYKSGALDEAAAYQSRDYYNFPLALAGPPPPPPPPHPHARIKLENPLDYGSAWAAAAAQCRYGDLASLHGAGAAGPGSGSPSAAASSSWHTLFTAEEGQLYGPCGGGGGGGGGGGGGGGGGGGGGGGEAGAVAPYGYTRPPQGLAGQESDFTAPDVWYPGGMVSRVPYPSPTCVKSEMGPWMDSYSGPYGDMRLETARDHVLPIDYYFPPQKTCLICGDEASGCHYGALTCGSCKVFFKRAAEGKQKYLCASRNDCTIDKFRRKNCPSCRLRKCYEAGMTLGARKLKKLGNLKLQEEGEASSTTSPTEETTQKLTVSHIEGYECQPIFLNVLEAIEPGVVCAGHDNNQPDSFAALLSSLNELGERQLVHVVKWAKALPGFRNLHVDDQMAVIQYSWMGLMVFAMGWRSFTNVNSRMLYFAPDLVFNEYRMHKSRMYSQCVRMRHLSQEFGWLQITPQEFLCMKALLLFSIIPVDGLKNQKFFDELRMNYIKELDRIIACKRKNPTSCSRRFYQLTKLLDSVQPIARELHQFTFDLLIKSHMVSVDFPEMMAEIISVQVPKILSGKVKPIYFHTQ

For the compound `C#CCN(C)CCCOc1ccc(Cl)cc1Cl`, the Potency result in experiment [1], in experiment [2], in [3], in [4], in experiment [5] and in [6] was “inactive” throughout. Besides, the Potency result in experiment [7], in experiment [8], in [9], in experiment [10] and in [12] was “inactive” in each case. Further, the result in [11] was inactive.

Turning to `CCCOC(C(=O)OC1CCN(C)CC1)(c1ccccc1)c1ccccc1`, the Potency in [1] was 21.1 µM (active); in experiment [13] it was 26.6 µM (active). The Potency entry in [2], in experiment [5], in experiment [14], in experiment [6], in [15] and in [16] was “inactive” in each case. For the same compound, the Potency entry in [9] and in experiment [10] was “inactive” throughout. In addition, the outcome in experiment [17] was inactive.

As to `CCCCCCCCCCO[C@@H]1O[C@H](CO)[C@@H](O)[C@H](O)[C@H]1O`, in experiment [1], the Potency was 61.1 µM (active). For the same compound, the Potency entry in [2], in [18], in experiment [13], in [4], in [5] and in [14] was “inactive” throughout. In addition, the Potency entry in [6], in experiment [15], in experiment [7], in experiment [8], in experiment [9] and in experiment [10] was “inactive” in each case. Also, the call in experiment [17] was inactive.

Turning to `COc1ccc2cccc(CCNC(C)=O)c2c1`, the Potency entry in experiment [1], in experiment [3], in [18], in experiment [19], in experiment [4] and in experiment [5] was “inactive” throughout. Besides, the Potency entry in experiment [6], in [16], in [7], in experiment [8], in [9] and in [10] was “inactive” in each case. Further, the Potency result in experiment [12] was “inactive”. The outcome in [17] was inactive.

In the case of `CC(C)=CCC/C(C)=C/CC/C(C)=C/CO`, the Potency in experiment [1] is 43.3 µM (active). The Potency entry in experiment [2], in experiment [18], in experiment [4], in [14], in [20] and in experiment [6] was “inactive” in each case. In addition, the Potency result in experiment [15], in experiment [7], in experiment [8], in [9], in experiment [10] and in [12] was “inactive” throughout. For the same compound, the compound was called inactive in experiment [17] and in experiment [11].

Take `CCOC(=O)C(O)c1ccccc1` (stereo not drawn): the Potency result in experiment [1], in experiment [3], in experiment [13], in experiment [19], in experiment [4] and in [5] was “inactive” in each case. The Potency entry in [14], in experiment [20], in [6], in [15], in experiment [16] and in [7] was “inactive” in each case. Also, the Potency entry in experiment [8], in experiment [9], in experiment [10] and in experiment [12] was “inactive” in each case. Also, the outcome in [17] and in experiment [11] was inactive.

On to `Clc1ccc2c(c1)CCc1cccnc1C2=C1CCNCC1`, for which the Potency was 1.68 µM (active) in experiment [1]; 33.5 µM (active) in [13]; 18.8 µM (active) in experiment [4]; 26.6 µM (active) in experiment [20]; 21.1 µM (active) in [7]. In addition, the Potency entry in [2], in experiment [5], in [14], in [6], in [9] and in experiment [10] was “inactive” in each case. The call in experiment [17] was inactive.

With `C#C[C@]1(O)CC[C@H]2[C@@H]3CCc4cc(OC5CCCC5)ccc4[C@H]3CC[C@@]21C`, the Potency entry in experiment [1], in [18], in [14], in experiment [6], in experiment [15] and in experiment [7] was “inactive” throughout. The Potency entry in [8], in [9] and in experiment [10] was “inactive” in each case. Moreover, the Potency was 6.68 µM (active) in [2] and 29.8 µM (active) in [13]. For the same compound, the outcome in experiment [17] was inactive.

For the origin of these results see PubChem BioAssay (Tox21).
